Data from PubChem BioAssay (NCATS).
Results filed as inconclusive are left out. Calls of active or inactive are those of the source. Calls follow the shape of the dose curve; as a rule, active = well fitted inhibition curve with a large enough effect; inconclusive = small, poorly fitted or top-dose-only effect; inactive = flat fitted curve, though single readings scatter.

Legend:
7G8 = assay: qHTS profiling for inhibitors of Plasmodium falciparum proliferation (AID 504749); also: nearly all actives have a fitted effect of over 60% in size;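 as to activity, negative = inhibition: 0% = DMSO vehicle and full inhibition = artemisinin control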; conditions: P. falciparum in erythrocytes, SYBR Green DNA, 72 h; series mostly up to 28.7 µM
In short: (§1)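 Each compound contacts P. falciparum-infected red blood cells for 72 h at 37 C; lysis buffer (Tris, EDTA, saponin, Triton X, SYBR Green I) is added and fluorescence measured next morning; values normalized to controls.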

AA1029 = assay: as above; conditions: P. falciparum in erythrocytes, SYBR Green DNA, 72 h; series mostly up to 28.7 µM
In short: as §1

CP185 = assay: as above; conditions: P. falciparum in erythrocytes, SYBR Green DNA, 72 h; series mostly up to 28.7 µM
In short: as §1

CP191 = assay: as above; conditions: P. falciparum in erythrocytes, SYBR Green DNA, 72 h; series mostly up to 28.7 µM
In short: as §1

CP217 = assay: as above; conditions: P. falciparum in erythrocytes, SYBR Green DNA, 72 h; series mostly up to 28.7 µM
In short: as §1

CP237 = assay: as above; conditions: P. falciparum in erythrocytes, SYBR Green DNA, 72 h; series mostly up to 28.7 µM
In short: as §1

CP247 = assay: as above; conditions: P. falciparum in erythrocytes, SYBR Green DNA, 72 h; series mostly up to 28.7 µM
In short: as §1

3D7 = assay: as above; conditions: P. falciparum in erythrocytes, SYBR Green DNA, 72 h; series mostly up to 28.7 µM
In short: as §1

AS120 = assay: as above; conditions: P. falciparum in erythrocytes, SYBR Green DNA, 72 h; series mostly up to 28.7 µM
In short: as §1

ATS95 = assay: as above; conditions: P. falciparum in erythrocytes, SYBR Green DNA, 72 h; series mostly up to 28.7 µM
In short: as §1

C2A = assay: as above; conditions: P. falciparum in erythrocytes, SYBR Green DNA, 72 h; series mostly up to 28.7 µM
In short: as §1

CP192 = assay: as above; conditions: P. falciparum in erythrocytes, SYBR Green DNA, 72 h; series mostly up to 28.7 µM
In short: as §1

CP201 = assay: as above; conditions: P. falciparum in erythrocytes, SYBR Green DNA, 72 h; series mostly up to 28.7 µM
In short: as §1

CP203 = assay: as above; conditions: P. falciparum in erythrocytes, SYBR Green DNA, 72 h; series mostly up to 28.7 µM
In short: as §1

CP211 = assay: as above; conditions: P. falciparum in erythrocytes, SYBR Green DNA, 72 h; series mostly up to 28.7 µM
In short: as §1

CP215 = assay: as above; conditions: P. falciparum in erythrocytes, SYBR Green DNA, 72 h; series mostly up to 28.7 µM
In short: as §1

[1] = as above; conditions: P. falciparum in erythrocytes, SYBR Green DNA, 72 h; for activity, negative = inhibition: at 28.7 µM (top of the series)
In short: as §1

CP194 = assay: as above; conditions: P. falciparum in erythrocytes, SYBR Green DNA, 72 h; series mostly up to 28.7 µM
In short: as §1

CP238 = assay: as above; conditions: P. falciparum in erythrocytes, SYBR Green DNA, 72 h; series mostly up to 28.7 µM
In short: as §1

ATS189 = assay: as above; conditions: P. falciparum in erythrocytes, SYBR Green DNA, 72 h; series mostly up to 28.7 µM
In short: as §1
Potency is read from the fitted curve at half-maximal effect.

CC(=O)c1ccc2c(c1)N(CCCN1CCN(CCO)CC1)c1ccccc1S2
active: Potency (7G8) 7.08 µM | Potency (AA1029) 8.91 µM | Potency (CP185) 10 µM | Potency (CP191) 11.2 µM | Potency (CP217) 10 µM | Potency (CP237) 11.2 µM | Potency (CP247) 11.2 µM

Cc1cc(-c2ccc(N=Nc3c(S(=O)(=O)O)cc4cc(S(=O)(=O)O)cc(N)c4c3O)c(C)c2)ccc1N=Nc1c(S(=O)(=O)O)cc2cc(S(=O)(=O)O)cc(N)c2c1O
inactive: Potency (3D7) | Potency (AA1029) | Potency (ATS95) | Potency (C2A) | Potency (CP191) | Potency (CP192) | Potency (CP201) | Potency (CP203) | Potency (CP211) | Potency (CP215)
active: Potency (AS120) 14.1 µM

Cn1c(=O)c2c(ncn2CCOC(=O)C(C)(C)Oc2ccc(Cl)cc2)n(C)c1=O
inactive: activity, negative = inhibition ([1]; parasite line A) -0.561% | Potency (3D7) | Potency (7G8) | Potency (CP192) | Potency (CP194) | Potency (CP201) | Potency (CP203) | Potency (CP211) | Potency (CP215) | Potency (CP237)

N[C@@H](Cc1cc(I)c(Oc2ccc(O)c(I)c2)c(I)c1)C(=O)O
inactive: activity, negative = inhibition ([1]; parasite line A) -3.92% | Potency (3D7) | Potency (C2A) | Potency (CP185) | Potency (CP192) | Potency (CP201) | Potency (CP211) | Potency (CP238)
active: Potency (7G8) 12.6 µM

O=C1c2ccccc2C(=O)C1c1ccc(Cl)cc1
inactive: activity, negative = inhibition ([1]; parasite line A) 10.7% | Potency (3D7) | Potency (7G8) | Potency (AA1029) | Potency (AS120) | Potency (ATS189) | Potency (ATS95) | Potency (C2A) | Potency (CP185) | Potency (CP191) | Potency (CP192) | Potency (CP194) | Potency (CP201) | Potency (CP203) | Potency (CP211) | Potency (CP215) | Potency (CP217) | Potency (CP237) | Potency (CP238) | Potency (CP247)

O=C(Nc1ccc(O)cc1)c1ccccc1O
inactive: activity, negative = inhibition ([1]; parasite line A) 12.3% | Potency (3D7) | Potency (AA1029) | Potency (ATS189) | Potency (ATS95) | Potency (C2A) | Potency (CP185) | Potency (CP191) | Potency (CP192) | Potency (CP194) | Potency (CP201) | Potency (CP211) | Potency (CP215) | Potency (CP237) | Potency (CP238)

NC(N)=NCC1COc2ccccc2O1 (configuration not stated)
inactive: Potency (3D7) | Potency (AS120) | Potency (ATS189) | Potency (ATS95) | Potency (CP185) | Potency (CP192) | Potency (CP201) | Potency (CP217) | Potency (CP237) | Potency (CP238)

CCOC(=O)Cc1ccc(-c2ccccc2)cc1
inactive: activity, negative = inhibition ([1]; parasite line A) 8.04% | Potency (3D7) | Potency (7G8) | Potency (AS120) | Potency (ATS189) | Potency (ATS95) | Potency (C2A) | Potency (CP185) | Potency (CP194) | Potency (CP201) | Potency (CP203) | Potency (CP211) | Potency (CP215) | Potency (CP217) | Potency (CP237) | Potency (CP238) | Potency (CP247)

CN1CCCC(CN2c3ccccc3Sc3ccccc32)C1 (configuration not stated)
inactive: Potency (3D7) | Potency (CP192) | Potency (CP201)
active: Potency (7G8) 11.2 µM | Potency (AA1029) 10 µM | Potency (AS120) 12.6 µM | Potency (CP217) 10 µM

Cn1c(O)c(N=NC(N)=S)c2ccccc21
active: Potency (7G8) 12.6 µM | Potency (CP237) 11.2 µM | Potency (CP247) 8.91 µM
inactive: Potency (CP192) | Potency (CP201) | Potency (CP203) | Potency (CP211)

O=C(OCc1ccccc1)c1cccnc1
inactive: activity, negative = inhibition ([1]; parasite line A) -26.7% | Potency (3D7) | Potency (7G8) | Potency (AA1029) | Potency (AS120) | Potency (ATS189) | Potency (ATS95) | Potency (C2A) | Potency (CP185) | Potency (CP192) | Potency (CP201) | Potency (CP203) | Potency (CP211) | Potency (CP217) | Potency (CP237) | Potency (CP238) | Potency (CP247)

CC(=O)Nc1ccc(NC(=S)NC(=O)c2ccc(C(C)(C)C)cc2)cc1
inactive: activity, negative = inhibition ([1]; parasite line B) -2.21% | Potency (AS120) | Potency (ATS189) | Potency (C2A) | Potency (CP185) | Potency (CP191) | Potency (CP192) | Potency (CP194) | Potency (CP201) | Potency (CP203) | Potency (CP211) | Potency (CP215) | Potency (CP217) | Potency (CP238) | Potency (CP247)
active: Potency (3D7) 11.2 µM | Potency (7G8) 8.91 µM

CCCCCCCCCCCCCCCCOCCOCCOCCOCCOCCOCCOCCOCCOCCOCCOCCOCCOCCOCCOCCOCCOCCOCCOCCOCCO
active: Potency ([1]; parasite line A) 15.8 µM | Potency (7G8) 5.62 µM | Potency (AS120) 14.1 µM | Potency (ATS95) 11.2 µM | Potency (CP237) 7.08 µM
